Compound activity: PubChem BioAssay, National Center for Advancing Translational Sciences (NCATS)
Sfp PPTase inh: Sfp phosphopantetheinyl transferase inhibition; Biochemical Sfp PPTase activity, qHTS; Potency, µM, inactives show largest response in the series, negative = inhibition, actives largely listed as inhibitors; 310,000 tested, 3.5% active;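 note: the enzyme is Sfp with the accession as filed and its product quenches rhodamine fluorescence; 0% = enzyme reaction without inhibitor and -100% = no enzyme wells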
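After 15 min at room temperature with compound, 15 nM Sfp received 5 uM rhodamine-CoA plus 12.5 uM BHQ-2-ybbR (50 mM Hepes pH 7.6, 10 mM MgCl2). Rate came from the fluorescence difference over 30 min, ex 525/em 598 nm.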
PLK1 PBD inh: inhibitors of human PLK1 polo-box domain binding. P53350. Plk1 PBD binding of FITC phosphopeptide, fluorescence polarization. Potency, µM, inactives show max response, negative = inhibition, most hits filed as inhibitors. 360,000 tested, 2.8% active. AID 720504; note: series mostly up to about 57 µM; nearly all actives have a fitted effect of over 65% in size
ALDH1A1 inh: blocks purified human ALDH1A1 activity; 220,000 tested, 7.3% active; Potency, µM (doses to about 75.3 µM), for inactives: top-dose activity, negative = inhibition, usual class: inhibitors; P00352; Purified ALDH1A1, NADH fluorescence, propionaldehyde substrate; active = well fitted inhibition curve with a large enough effect, not every such curve was filed as active; inconclusive = small, poorly fitted or top-dose-only effect, or another doubt; inactive = no such curve, though single readings can be large or run the other way;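 note: plate controls were no enzyme wells and a reference inhibitor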
Target sequence (P00352 whole entry, looked up): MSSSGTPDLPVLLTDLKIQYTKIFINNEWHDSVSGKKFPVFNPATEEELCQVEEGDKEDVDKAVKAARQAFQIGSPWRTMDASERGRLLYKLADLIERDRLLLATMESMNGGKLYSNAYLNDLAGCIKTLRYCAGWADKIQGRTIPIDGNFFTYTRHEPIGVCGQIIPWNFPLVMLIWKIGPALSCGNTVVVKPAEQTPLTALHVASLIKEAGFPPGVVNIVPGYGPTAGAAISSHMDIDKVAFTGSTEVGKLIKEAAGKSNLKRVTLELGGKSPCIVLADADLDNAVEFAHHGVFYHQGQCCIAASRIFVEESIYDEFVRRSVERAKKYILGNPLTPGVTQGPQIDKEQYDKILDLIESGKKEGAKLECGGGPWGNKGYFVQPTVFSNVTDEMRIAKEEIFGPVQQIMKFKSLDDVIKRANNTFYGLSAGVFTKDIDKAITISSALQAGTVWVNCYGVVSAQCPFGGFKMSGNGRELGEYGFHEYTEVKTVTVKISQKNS
RORg inh: inhibitors of mouse ROR gamma transcriptional activity | P51450 | Drosophila S2 Gal4-RORgamma UAS-luciferase reporter, 20 h | Potency, µM (doses to about 53.6 µM), without a hit: top-dose activity change, negative = inhibition, hits mostly inhibitors | 310,000 tested, 5.4% active; note: nearly all actives have a fitted effect of over 60% in size
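Stably transfected Drosophila Schneider cells are the test system, with ROR gamma fused to Gal4 and luciferase under UAS control; luminescence is read after 20 hr of 700 uM copper sulfate induction at ambient temperature.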
VP16 counter: inhibits Gal4-VP16 luciferase reporter, ROR gamma counter-screen; AID 2546; Potency, µM (doses to about 53.6 µM), inactives show top-dose activity, negative = inhibition, hits mostly inhibitors; 310,000 tested, 3.5% active; Drosophila S2 Gal4-VP16 UAS-luciferase, luminescence, 20 h;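 note: Gal4-VP16 expression switched on by copper sulfate through the metallothionein promoter; nearly all actives have a fitted effect of over 50% in size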
* = called active by the depositor; ? = inconclusive; . = no result given; ! = a repeat was not active; [ ] = dose if it differs, or a comment. This is a sample that favours compounds with a hit; in the whole collection about 12% have one here. Unless noted, calls come from the whole dose curve; as a rule, active = well fitted curve in the direction sought with a large enough effect; inconclusive = small, poorly fitted or top-dose-only effect, or another doubt; inactive = no such curve, though single readings can be large; an effect the other way counts as inactive or inconclusive. Unless noted, % is set by controls: 0 for no effect and ±100 for the full control effect; potency is the fitted concentration of half-maximal effect.

SMILES	Sfp PPTase inh	PLK1 PBD inh	ALDH1A1 inh	RORg inh	VP16 counter
CCC1(C)Cc2c(C#N)c(N)n(-c3ccccc3)c(=O)c2CO1 (stereo not drawn)	8.2%	3.8%	8.8%	10.3%	2.2%
CC(C)Oc1cc(O)c2c(c1)OCC=C2CCC(=O)O	.	.	-1.8%[13.5 µM]	.	.
COc1ccc(-n2c(=S)[nH]c3cc(C(=O)Nc4cc(OC)c(OC)c(OC)c4)ccc3c2=O)c(OC)c1	42.1%	1.5%	-20.8%	28.3%	-1.8%
O=C(c1ccccc1)N1CCCCC(S(=O)(=O)c2ccc3ccccc3c2)C1=O (stereo not drawn)	3.1%	-5.6%	10µM*	12.6%	18.5%
O=C1C(c2ccccc2)NC(=S)N1C1CCCCC1 (stereo not drawn)	5.0%	?	.	-37.3%	3.7%
OCC1CCCCN1C(=S)NCc1ccco1 (stereo not drawn)	50.1µM*	0.9%	7.0%	-0.3%	-1.6%
CC1(C)CC(=O)c2cnc(NC(=O)Cc3ccc(Cl)cc3)nc2C1	5.9%	18.9µM*	?	28.4%	?
CC(C)(C)NC[C@H](O)c1cc(O)cc(O)c1	17.7%	.	9.9%[20.9 µM]	7.2%[16.9 µM]	0.6%[17 µM]
Oc1c(I)cc(I)c2cccnc12	50.1µM*!	?	0.6%	2.51µM*	4.47µM*
COc1ccc(Br)cc1CN(C)C(C)C(=O)Nc1cccc(C(C)=O)c1 (stereo not drawn)	-1.1%	?	10µM*	38.5%	-14.5%
C/C(=N/NC(=O)c1ccccn1)c1ccncc1	56.2µM*	-8.6%	.	-24.2%	-12.1%
Cc1[nH]n(-c2ccccc2)c(=O)c1C(c1ccccc1[N+](=O)[O-])C(C#N)C#N (stereo not drawn)	5.4%	29.9µM*	.	?	22.0%
COc1ccc(-c2coc3ccc(OC4OC(COC(C)=O)C(OC(C)=O)C(OC(C)=O)C4OC(C)=O)c(OC(C)=O)c3c2=O)cc1 (stereo not drawn)	4.6%	.	5.4%	12.3%	-4.5%
OCCNc1ncnc2c1ncn2[C@@H]1O[C@@H](CO)[C@H](O)[C@@H]1O	.	.	-6.2%[13.5 µM]	.	.
Clc1ccc(Cn2nnc(-c3ccccc3)n2)cc1	4.2%	-18.7%	5.5%	103.7%	-0.5%
O=C(NCc1ccccn1)c1ccc(/C=N/O)nc1	50.1µM*	-4.0%	1.0%	-6.5%	-10.4%
CCN(CC)CCn1c(-c2ccccc2)nc2c(N3CCOCC3)nc(C)nc21	22.3%	.	?	-15.8%	-2.3%
Cc1onc(-c2ccccc2Cl)c1C(=O)Nc1nnc(Cc2ccc(Cl)cc2)s1	21.5%	-10.5%	1.6%	11.2µM*	?
CC(C#N)(NC(=O)CN1CCN(S(=O)(=O)c2cccc(F)c2)CC1)C1CC1 (stereo not drawn)	.	-12.0%	.	.	.
COc1ccccc1NC(=S)NCCc1ccc(F)cc1	9.1%	-16.3%	-3.4%	5.01µM*	-1.9%[10 µM]
O=c1c(-c2cccc(Cl)c2)nc2cncnc2n1Cc1ccc(F)cc1	-19.6%	.	14.1%	10.9%	0.1%
CN(C)c1ccc(-c2nn3c(-c4ccccc4Cl)nnc3s2)cc1	-12.6%	-9.3%	?	-1.1%	-9.4%
Cc1cccc(CSc2ccc(-c3ccco3)nn2)c1	?	-8.1%	?	14.0%	?
S=C(Nc1cccc(Cl)c1)N1CCN(c2ccccn2)CC1	5.8%	-9.7%	.	11.2µM*	12.6µM*
CC(CN(C)C)NC(=O)c1ccc(Cc2nc3ccccc3[nH]2)cc1 (stereo not drawn)	.	.	17.7%	.	.
SMILES	Sfp PPTase inh	PLK1 PBD inh	ALDH1A1 inh	RORg inh	VP16 counter
COc1ccc(CN(C(=O)CSc2nnc(-c3ccccc3C)o2)c2ccc(F)cc2)cc1	-2.3%	2.1%	2.51µM*	30.8%	13.7%
Cc1cccc(C)c1NC(=S)N/N=C/c1ccccc1C(=O)O	-3.0%	-28.5%	.	?	-15.6%
COc1ccccc1CNCCCCCCNCCCCCCCCNCCCCCCNCc1ccccc1OC	?	.	5.2%	.	.
COc1ccc(N2CCc3c(C)nc4c(OC)cccc4c32)cc1	5.8%	-1.9%	28.2µM*	20µM*	-6.7%
Cc1nc2c(C#N)c(C)[nH]n2c(=O)c1Cc1ccccc1	24.7%	-5.5%	-7.1%	-42.4%	2.0%
C(=N\Nc1ccccn1)/c1c[nH]c2ccccc12	?	5.3%	.	?	?
O=C(NCCC1=CCCCC1)c1ccc(Cl)c(S(=O)(=O)N2CCOCC2)c1	11.9%	-2.9%	12.6µM*	?	9.9%
CC(C)=CCC/C(C)=C/CO/N=C1/C[C@@H](O)[C@@H](O)[C@@H]2[C@@H]3C(=O)N(C4CCCCC4)C(=O)[C@H]3CC[C@@H]12	6.8%	.	1.0%[13.5 µM]	-9.5%[10 µM]	-12.1%[10 µM]
CCc1ccc(OCC(=O)Nc2ccncc2)cc1	14.6%	-3.9%	.	38.7%[1.91 µM]	3.55µM*
O=C(Cn1c(=O)n(Cc2ccco2)c(=O)c2c3c(sc21)CCCCC3)c1ccccc1	56.2µM*	-19.6%	?	7.2%	3.1%
COCCn1c(=O)cnc2cnc(OC)nc21	5.6%	.	-0.4%	-17.6%	3.3%
O=C1CNC(=S)N1Cc1ccccc1	6.6%	-6.0%	-14.1%	-2.8%	-2.2%
Cc1onc(-c2ccccc2)c1C(=O)N/N=C/c1cc(Br)c(Br)o1	-8.3%	-14.1%	-10.2%	7.08µM*	10µM*
CC1(C)CC(=O)C2=C(C1)N(Cc1cccnc1)C(=O)C2(NC(=O)c1cccnc1)C(F)(F)F (stereo not drawn)	31.8%	-5.8%	3.4%	-10.9%	-6.3%
Cc1ccc(NC(=S)c2nc3ccccc3s2)cc1	14.3%	-14.6%	2.2%	1µM*	2µM*
O=[N+]([O-])c1ccc(C(=S)N2CCN(Cc3ccccc3)CC2)cc1	-17.4%	-12.3%	14.1µM*	?	12.4%
CCN(CC)C(=O)C1CCCN(c2ccccc2[N+](=O)[O-])C1 (stereo not drawn)	-7.1%	-5.5%	12.6µM*	27.6%	3.8%
COc1cccc(C(=O)C2CCCN(C(=O)c3ccccn3)C2)c1 (stereo not drawn)	15.3%	-4.4%	.	12.0%	-2.1%
Cc1nc(N(C)C)c2sc(=S)n(Cc3ccccc3)c2n1	1.9%	-16.0%	6.31µM*	-29.1%	14.6%
Oc1c(C=Nc2ccccc2)sc(=S)n1Cc1ccccc1	24.0%	14.5%	1.41µM*	28.4%	25.3%
COc1ccc(Cl)cc1N1C(=O)C2CCCN2C1c1sccc1C (stereo not drawn)	2.1%	23.8µM*	?	-2.3%	9.9%
C[C@@H]1CCCCO[C@H](CN(C)S(=O)(=O)c2ccccc2)[C@@H](C)CN([C@H](C)CO)C(=O)c2cc(NC(=O)Cc3ccccc3)ccc2O1	.	-8.5%	.	.	.
O=C(NCc1ccc(Cl)cc1)c1ccc(-c2ccc(F)c(F)c2)c2ccoc12	.	-10.2%	.	.	.
CCCn1c(SCC(=O)N(CC)c2c(N)n(Cc3ccccc3)c(=O)[nH]c2=O)nnc1-c1ccncc1	.	1.3%	.	.	.
CC(=O)c1c(C)[nH]c(=S)c(C#N)c1-c1ccc(Cl)cc1	?	-23.1%	.	?	?
COc1ccc(CNC(=S)Nc2ccccc2)cc1Cl	5.6%	-15.2%	.	?	?
CCN1CCN(CCn2c(=S)[nH]c3cc4c(cc3c2=O)OCO4)CC1	-6.1%	1.8%	5.5%	-13.8%	-0.1%
O=C(Nc1nc(=O)c2ccccc2s1)c1ccc(Cl)cc1	25.1µM*	?	?	3.16µM*	26.3%[0.365 µM]
N#CC12CCCCC1CC1CCCCC1(C#N)N2N (stereo not drawn)	79.4µM*	17.1%	.	?	?
